Compound activity: PubChem, several laboratories
Sampled rows, rich in hits. Any-hit rate of the full collection: about 1.5%.
CRFBP-R2 block: antagonists of CRF-BP/CRF-R2 complex, primary screen, cell-based, HEK293, calcium dye fluorescence, uHTS. CRF-induced calcium fluorescence. inhibition, % at 11.8 µM. 350,000 compounds, 0.59% hits. AID 588475, 2011;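 active = inhibition of the ligand-induced calcium signal above about 50% at the single tested concentration, limit read from the data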
CRFR2-BP ag: agonists of CRF-BP/CRF-R2 complex, primary screen, cell-based, HEK293, calcium dye fluorescence, uHTS. CRF-binding protein / CRF receptor 2 complex (human). calcium dye fluorescence (FLIPR); percent of saturating CRF peptide response. activation, % at 13.2 µM. 350,000 compounds, 0.46% hits. AID 588473, 2011;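 active = activation of at least 50%, plus an integration ratio under a set limit after plate pattern correction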;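 note: plate controls were neutral control wells without compound for no effect and CRF at EC100 for full effect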
NTR1 ag: agonists of human NTR1, primary screen, imaging, U2OS cells, beta-arrestin-GFP, high content | NTR1-U2OS beta-arrestin-GFP spot imaging, agonist mode | 330,000 compounds, 0.17% hits | Neurotensin receptor type 1 (Homo sapiens), P30989 | activation, % at 20 µM;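 active = activation at or above 40% of the spot to cytoplasm intensity ratio, with at least 20 cells analyzed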;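 note: 0% = DMSO without peptide and 100% = 100 nM NTR1 peptide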
Target sequence (P30989 whole entry, looked up): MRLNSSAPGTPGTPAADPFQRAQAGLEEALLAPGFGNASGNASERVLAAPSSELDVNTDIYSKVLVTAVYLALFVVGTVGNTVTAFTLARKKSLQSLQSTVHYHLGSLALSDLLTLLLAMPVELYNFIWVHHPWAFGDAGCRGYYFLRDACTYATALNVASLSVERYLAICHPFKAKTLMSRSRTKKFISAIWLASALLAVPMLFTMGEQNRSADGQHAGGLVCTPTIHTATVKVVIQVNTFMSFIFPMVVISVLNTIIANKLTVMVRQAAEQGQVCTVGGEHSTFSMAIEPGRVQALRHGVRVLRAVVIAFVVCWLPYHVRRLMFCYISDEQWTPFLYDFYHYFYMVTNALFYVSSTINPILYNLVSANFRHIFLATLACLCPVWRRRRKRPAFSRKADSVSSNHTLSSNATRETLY
V-ATPase pH: regulators of yeast V-ATPase proton pumping, primary screen, pHLuorin cytosolic pH fluorescence; response, % at 10 µM; S. cerevisiae; 350,000 compounds, 0.37% hits; in the data active = response mostly above about 7.3%, no sharp cut-off; inactive = mostly below about 5.4%; note: actives read high
* marks the source's active call; other numbers are inactive results; x = no result given.

SMILES | CRFBP-R2 block | CRFR2-BP ag | NTR1 ag | V-ATPase pH
CN(CCc1ccccn1)C(=O)CC1C(=O)NCCN1Cc1ccc(-c2ccccc2)cc1 (stereo unspecified) | 3 | -4 | 0 | 1
CC(C)N(C(=O)[C@H]1C[C@H](CC(=O)NCCC2=CCCCC2)C(=O)N2CCc3c([nH]c4ccc(Cl)cc34)[C@]12C)C(C)C | 65* | -3 | 17 | 0
COc1c2c(c(OC)c3ccccc13)[C@@]1(OC2)O[C@H](CCO)C[C@H](O)[C@H]1O | 101* | 1 | x | 0
COC(=O)c1ccc(CNC(=O)COC(=O)CC23CC4CC(CC(Br)(C4)C2)C3)cc1 | 51* | 1 | 0 | -1
Cc1ccccc1S(=O)(=O)N1C[C@H]2CON(C)[C@H]2C[C@H]1c1cccc(Oc2ccccc2)c1 | -3 | 6 | x | 1
COc1ccc(S(=O)(=O)Nc2c(C)n(C)n(-c3ccccc3)c2=O)cc1C(=O)O | 51* | 2 | 0 | 1
COc1cc(C(=O)Nc2ccc3nc4n(c(=O)c3c2)CCCCC4)cc(OC)c1OC | 10 | -1 | 2 | 2
Cc1cc(C)n(Cc2cccc(C(=O)N/N=C/c3cccnc3)c2)n1 | 3 | -1 | 0 | 1
CN(CC(=O)Nc1ccc(F)c(F)c1F)C(=O)CN1C(=O)C2CCCCC2C1=O (stereo unspecified) | 6 | -1 | 0 | -1
CC1(C)CC(=O)C2=C(C1)OC(/N=C/N1CCOCC1)=C(C#N)C2c1ccccc1 (stereo unspecified) | -2 | -1 | 1 | 0
COc1ccccc1CNC(=O)[C@H](C)NC(=O)C1CCN(C(=O)[C@@H](N)CC(C)C)CC1 | 16 | 1 | 0 | -2
Cc1ccc([C@@H]2CC=C(C(=O)O)[C@H](c3ccccc3)N2S(=O)(=O)c2ccc(C)cc2)cc1 | 5 | 0 | 8 | -1
Cc1nnsc1C(=O)Nc1ccc(S(=O)(=O)N2CCCC(C)C2)cc1 (stereo unspecified) | -7 | 3 | 0 | -3
CCCn1cc(CN2CCC(N3CCC(C(=O)N4CCOCC4)CC3)CC2)c(C)n1 | 1 | 0 | 0 | 0
Cc1cccc(OCC(O)Cn2ccnc2C)c1 (stereo unspecified) | 17 | 0 | 1 | 13*
COc1ccc(-c2nnc(-c3cc4c(ccc5ccccc54)oc3=O)o2)cc1 | 43 | 29 | 4 | 3
COc1ccc(-c2cc(=O)oc3cc(OCC(=O)NCC4CCC(C(=O)O)CC4)ccc23)cc1 (stereo unspecified) | 0 | 1 | -1 | -2
Cc1ccc(NN2C(=O)C=C(c3ccc(Cl)cc3)C2=O)cc1 | -68 | 61* | 39 | 8
C=CCN1C(=O)/C(=C/C=C2/N(CC)c3ccc(S(=O)(=O)N(C)C)cc3N2CC)SC1=S | -176 | 164* | -2 | 0
COc1ccc2cc(C(=O)N/N=C/c3sc4ccccc4c3O)ccc2c1 | -179 | 166* | 0 | -1
O=C(c1ccccn1)C1CCCN(Cc2cn[nH]c2-c2cc3ccccc3o2)C1 (stereo unspecified) | -50 | 1 | 1 | 16*
O=C(CNC(=O)c1ccncc1)N/N=C/c1ccccc1[N+](=O)[O-] | 8 | -3 | -1 | 2
Cc1onc(-c2c(F)cccc2Cl)c1C(=O)ONC(=O)c1ccco1 | 8 | 0 | -1 | -3
COc1cc(/C=C2\CCC(C3CCCC3)C2=O)ccc1OC(C)C (stereo unspecified) | 8 | 0 | 2 | -2
COc1ccccc1N(CC(=O)N1CCCCC1C)S(=O)(=O)c1ccc(Cl)cc1 (stereo unspecified) | -11 | 55* | x | 2
SMILES | CRFBP-R2 block | CRFR2-BP ag | NTR1 ag | V-ATPase pH
O=[N+]([O-])c1ccc(/C=C/C2=NN(c3ccccc3)C(c3ccco3)C2)cc1 (stereo unspecified) | -174 | 182* | x | -11
C[C@]12CCC(=O)CC1=CCC1C3CC=C(C#N)[C@@]3(C)CC[C@@]12O (stereo partly specified) | -11 | 1 | 0 | 71*
Cc1ccc2oc(=O)c(/C=C(\O)c3ccco3)nc2c1 | -54 | 147* | 2 | 0
O=C(c1ccc(N2CCNCC2)cc1)c1cccnc1 | 62* | -3 | 0 | -1
CCOC(=O)c1ccc(NC(=S)Nc2ccc(C)cc2)cc1 | 2 | -1 | 0 | -1
COc1ccc(C(NC(=O)c2ccc(=O)[nH]c2)C(=O)Nc2ccc(C(C)C)cc2)cc1 (stereo unspecified) | -26 | 58* | 2 | 2
COc1cc(SC)ccc1C(=O)Nc1ccc(Br)cn1 | -3 | 3 | 2 | 2
COc1cccc(N2CCN(S(=O)(=O)c3c(C)[nH]c(C)c3C(=O)N3CCCC3)CC2)c1 | 120* | 2 | 0 | -1
O=c1cc(-c2ccccc2Cl)oc2c(NS(=O)(=O)c3cc(Cl)cc(Cl)c3O)ccc(O)c12 | 4 | 81* | 24 | 11
COc1ccc(CNS(=O)(=O)NCc2ccccc2)cc1OC | -285 | 274* | -2 | 1
Cc1cc2cc(CCNC(=O)CCc3ccccc3)c(=O)[nH]c2cc1C | -8 | -3 | 4 | -1
CN(C)C1=NCCN1CCc1ccc(F)cc1 | 5 | 2 | 3 | 4
COc1ccc(N2C(=O)c3ccccc3C2=O)cc1 | 24 | -2 | 0 | 1
CCOC(=O)C1=C(COC(=O)C2CC(=O)N(c3ccccc3F)C2)NC(=O)NC1C (stereo unspecified) | -3 | 0 | -3 | 3
COc1ccc(/C=C2\CC/C(=C\c3ccc(OC)cc3OC)C2=O)c(OC)c1 | -84 | 88* | -2 | -2
Nc1nnnn1/N=C/c1cc(Cl)cc(Cl)c1O | -108 | 138* | 3 | 3
O=C1/C(=C/c2ccc(O)cc2)SC(=S)N1Cc1cccnc1 | -51 | 107* | 1 | -1
O=S(=O)(Nc1ncccn1)c1ccc(-n2cnnn2)cc1 | 4 | 0 | 0 | 9.5*
O=C(CCN1CCCC1=O)NC1CCCc2c1cnn2-c1ccccc1F (stereo unspecified) | 54* | 21 | 0 | -2
COc1ccc(C(=O)C2CCCN(Cc3ccc4nonc4c3)C2)c(OC)c1 (stereo unspecified) | 3 | -1 | 3 | -3
CCCCCC/C(=N/O)c1ccccn1 | 59* | -1 | -1 | 1
CC(CC(=O)Nc1nnc(CC(C)(C)C)s1)c1ccccc1 (stereo unspecified) | -30 | 1 | 1 | -1
Clc1ccccc1OCc1nc(-c2ccc(Br)o2)no1 | 14 | 4 | -3 | 4
Cc1cc(F)ccc1S(=O)(=O)Nc1nc2ccccc2nc1Cl | 21 | -1 | -1 | -3
CC1=CC2=NC(=O)C(c3ccccc3)C(=O)N2C=C1 (stereo unspecified) | 22 | -4 | x | 2
COc1ccc2[nH]cc(C(=O)CN3CCCCC3)c2c1 | -15 | 59* | -1 | -5
CN(C)c1ccc(N=Cc2nc(-c3ccccc3)oc2O)cc1 | -172 | 161* | -2 | 0
Cc1cc(NC(=O)C(Cl)Cl)cc2c1OCO2 | -3 | 0 | x | 1
